Reference: PubChem BioAssay AID1628 (Sanford-Burnham Center for Chemical Genomics, 2009)
In all, about 190,000 compounds went through this assay and about 930 (0.49%) were called active. The list shows a part of the results. Results with a measured potency or affinity are listed apart. Values without a mark were called inactive.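 The calls were made as follows: active = z-score of insulin promoter reporter brightness in nuclei below -3 at 5 µM, with at least 500 cells counted; inconclusive = wells with under 500 cells, flagged as toxic or sparse; inactive = the rest.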

Experiment: decrease of insulin promoter-GFP reporter – imaging, high-content screening, mouse beta cells (AID 1628)
Details: MIN6 insulin promoter GFP reporter, at 5 µM, hits give low values

| SMILES | z-score |
| --- | --- |
| COc1cccc(NC(=O)Cn2c(SCC(=O)N3CCOCC3)nc3ccccc32)c1 | -4.09 (active) |
| Cc1ccccc1-n1c(=O)c2ccccc2n(CC(=O)NCc2ccco2)c1=O | 3.06 |
| CNC(=S)NNC(=O)c1oc2nc(-c3ccccc3)cc(-c3ccco3)c2c1N | 3.41 |
| C=CCN1C(=O)/C(=C/C=C2/N(CC)c3ccc(S(=O)(=O)N(C)C)cc3N2CC)SC1=S | 17.1 |
| Cc1ccn2cc(-c3ccc(S(=O)(=O)N4CCOCC4)cc3)nc2c1 | -0.88 |
| CCCOC(=O)C1=C(C)NC2=C(C(=O)CCC2)C1c1cccc(OC)c1OC (configuration not stated) | -0.62 |
| O=C(CSc1oc(-c2ccco2)nc1S(=O)(=O)c1ccc(F)cc1)NCC1CCCO1 (configuration not stated) | 0.69 |
| Cc1ccccc1NC(=O)/C(=C\c1cccs1)NC(=O)c1ccco1 | -5.39 (active) |
| CN1/C(=C\C=C2/C(=O)Oc3ccccc3C2=O)C(C)(C)c2ccccc21 | 8.51 |
| CN1c2ccccc2N(C)C1c1c(O)ccc2ccccc12 | 1 |
| Cc1cccc(NC(=O)COc2cccc3c2CCN(Cc2ccccc2)C3=O)c1C | -3.66 (active) |
| CCCCN(CC)CCNC(=O)c1cc2c(C)nc3ccccc3c2o1 | 0.65 |
| COc1ccc(N(CC(=O)Nc2cc(OC)ccc2OC)S(C)(=O)=O)cc1 | 0.8 |
| O=C(Cc1nc(-c2ccc([N+](=O)[O-])cc2)cs1)Nc1ccccc1 | 8.58 |
| Cc1cc(NC(=S)N(Cc2ccc(Br)cc2)Cc2ccc(C(=O)O)cc2)ccc1Cl | 3.8 |
| Fc1ccc(OCCOCCNCC2CCCO2)cc1 (configuration not stated) | 1.23 |
| COc1cccc(C2=N/C(=C\N(C)C)C(=O)O2)c1 | 0.86 |
| COc1ccc(C2=Nn3c(nnc3-c3ccccc3OC)SC2)cc1OC | -3.31 (active) |
| CC(=O)CCc1c(C)c2cccc(C)c2[nH]c1=O | -0.43 |
| O=C1S/C(=C/c2ccc(N3CCOCC3)o2)C(=O)N1Cc1c(F)cccc1Cl | 3.83 |
| Cc1noc(C)c1COC(=O)c1ccc(S(=O)(=O)NCc2ccco2)cc1 | -4.22 (active) |

| SMILES | z-score |
| --- | --- |
| Cn1c(=O)c(NCCO)c2c3c(cccc31)C(=O)c1ccccc1-2 | 13.6 |
| CN(C)c1ccc(N/C=C/C(=O)c2ccc(F)cc2)cc1 | -5.01 (active) |
| Cc1ccc(C2C3CN(C(C)C)CC=C3C(C#N)=C(N)C2(C#N)C#N)cc1 (configuration not stated) | 10.3 |
| CCN(CC)c1ccc(/C=C(/C#N)C(=O)NC(C)C)o1 | 6.43 |
| CC(C)c1cccc(O)c(=O)c1 | -0.46 |
| C/C(=N/O)c1ccccn1 | 0.09 |
| Cc1cccc2cc(CN(Cc3cccs3)C(c3nnnn3C3CCCC3)C(C)C)c(=O)[nH]c12 (configuration not stated) | -4.88 (active) |
| CCOC(=O)C(C)c1nn(C)c(=O)c2ccccc12 (configuration not stated) | -3.52 (active) |
| CCn1c(C)[n+](CC)c2ccc(S(=O)(=O)N(C)C)cc21 | -3.4 (active) |
| CCCN(CCC)S(=O)(=O)c1ccc(C(=O)Nc2nnc(-c3cc(OC)cc(OC)c3)o2)cc1 | -4.56 (active) |
| Cc1ccc(/C=N/Nc2ccc3ccccc3n2)o1 | -3.22 (active) |
| CCOc1ccc2[nH]c(=O)c(CN(Cc3ccco3)C(CC)c3nnnn3Cc3ccccc3)cc2c1 (configuration not stated) | -2.78 |
| COc1ccc(NC(=O)/C(C#N)=C\c2ccc(N3CCOCC3)o2)cc1 | 3.17 |
| O=C(Nc1nnc(-c2ccccc2)o1)Nc1ccccc1Cl | 3.77 |
| COc1cccc(N2CCN(c3ncnc4c3[nH]c3ccc(F)cc34)CC2C)c1 (configuration not stated) | -3.69 (active) |
| CCN(CC)c1ccc2cc(-c3nc(-c4ccc(OC)cc4)cs3)c(=O)oc2c1 | 17 |
| CCc1nnc(NC(=O)CCC(=O)NCc2ccccc2OC)s1 | 4.05 |
| O=C(/C=C/c1cccs1)N1CCOCC1 | -5.7 (active) |
| CN(C)Cc1nc2ccccc2c(=O)n1Cc1nc(C(C)(C)C)cs1 | -4 (active) |
| CC(C)(C)c1cc(C(=O)NCc2cccnc2)ccn1 | 4.34 |
| CCC1COC(c2cccn2Cc2ccc(Cl)cc2)=N1 (configuration not stated) | 2.5 |

| SMILES | z-score |
| --- | --- |
| CCCCCn1c(=O)c(-c2nc3ccccc3[nH]2)c(O)c2ccccc21 | -5.3 (active) |
| COc1cc([N+](=O)[O-])ccc1-c1ccc(/C=N/NC(N)=O)o1 | 3.33 |
| CCOc1ccc2c(c1)C(C)=CC(C)(C)N2S(=O)(=O)c1ccc(C)cc1 | -3.31 (active) |
| Cc1cc(F)c(F)c(C(=O)N2CCOCC2)c1 | 1.59 |
| COc1ccc(C(=O)Nc2ccc3nc(C)sc3c2)cc1OC | 1.51 |
| CSc1ccccc1C(=O)NC1CCCC1 | -5.87 (active) |
| Nc1nc(-c2ccc(Cl)cc2)c(N=Nc2ccc(S(=O)(=O)N3CCOCC3)cc2)s1 | 3.8 |
| O=[N+]([O-])c1ccc(N/N=C/c2sc(N3CCOCC3)nc2-c2ccccc2)c(S(=O)(=O)Nc2ccccc2Cl)c1 | 13.1 |
| CC(C)=CCc1c2c(c3occ(-c4ccc(O)cc4)c(=O)c3c1O)C=CC(C)(C)O2 | -0.49 |
| O=C(NCCCN1CCCCCC1)C1CC(=O)N(C2CCCC2)C1 (configuration not stated) | 4.02 |
| c1cncc(-c2nn[nH]n2)c1 | -1.32 |
| CCOC(=O)c1[nH]c2ccc(OC)cc2c1NS(=O)(=O)c1ccc(Cl)s1 | -4.98 (active) |
| N#C/C(=C\c1ccc(-c2ccc(C(=O)O)cc2)o1)c1nc2ccccc2[nH]1 | 6.2 |
| O=C(O)CCCCCN1C(=O)/C(=C\c2ccc(-c3ccc(Cl)cc3)o2)SC1=S | 4.23 |
| Cc1cc(C(=O)CSc2nnnn2-c2ccccc2)c(C)n1CC1CCCO1 (configuration not stated) | -1.4 |
| Cc1nnc(SCC(=O)c2cc(C)n(-c3ccc4c(c3)OCO4)c2C)s1 | -4.16 (active) |
| O=S(=O)([O-])CCC[n+]1c(/C=C\Nc2ccccc2)oc2ccc(-c3ccccc3)cc21 | 3.19 |
| COCCNC(=O)Cc1ccc(F)cc1 | 3.03 |
| c1ccc(CN2CCN(c3nc(NCc4ccco4)c4ccccc4n3)CC2)cc1 | -3.17 (active) |
| CCc1ccc(NC(=S)NCC2CCCN2CC)cc1 (configuration not stated) | 3.74 |
